Screening results (PubChem)
This is a sample that favours compounds with a hit; in the whole collection about 1.2% have one here.
TRPV1 PAM – HTS Assay for Compounds that Act as Potentiators of the Vanilloid Receptor 1; TRPV1-expressing cells, Fluo-8 calcium influx, capsaicin EC20 potentiation; 320,000 tested, 0.02% active; potentiation, % at 8.33 µM; Transient receptor potential cation channel subfamily V member 1 (Homo sapiens), Q8NER1; in the data active = potentiation above about 80%; inconclusive = between about 30% and that limit; note: 0% is about no effect
Target sequence (Q8NER1 whole entry, looked up): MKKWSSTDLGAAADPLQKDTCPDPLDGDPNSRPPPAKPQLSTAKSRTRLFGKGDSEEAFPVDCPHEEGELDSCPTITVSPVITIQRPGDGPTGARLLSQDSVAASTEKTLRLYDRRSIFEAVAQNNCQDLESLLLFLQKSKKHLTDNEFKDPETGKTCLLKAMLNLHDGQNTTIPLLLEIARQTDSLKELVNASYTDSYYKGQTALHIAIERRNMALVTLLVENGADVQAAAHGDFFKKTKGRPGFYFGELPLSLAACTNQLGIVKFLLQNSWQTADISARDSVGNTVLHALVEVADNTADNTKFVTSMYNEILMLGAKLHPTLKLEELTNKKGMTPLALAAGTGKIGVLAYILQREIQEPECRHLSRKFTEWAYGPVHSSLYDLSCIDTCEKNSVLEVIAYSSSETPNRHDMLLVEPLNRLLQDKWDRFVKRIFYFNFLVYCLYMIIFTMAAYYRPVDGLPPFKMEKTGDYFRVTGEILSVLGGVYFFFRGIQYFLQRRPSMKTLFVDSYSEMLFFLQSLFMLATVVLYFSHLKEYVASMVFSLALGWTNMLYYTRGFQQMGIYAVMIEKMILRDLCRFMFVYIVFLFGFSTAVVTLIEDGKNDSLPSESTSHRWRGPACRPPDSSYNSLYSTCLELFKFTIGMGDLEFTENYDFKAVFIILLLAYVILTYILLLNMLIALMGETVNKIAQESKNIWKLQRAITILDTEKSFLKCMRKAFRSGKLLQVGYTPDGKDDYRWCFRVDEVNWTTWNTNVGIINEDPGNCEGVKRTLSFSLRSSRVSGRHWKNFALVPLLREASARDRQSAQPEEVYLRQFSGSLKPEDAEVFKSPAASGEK
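Cells expressing TRPV1 were dye-loaded with Fluo-8 and read kinetically: 10 s baseline, 3 min after compound (agonist portion), then 2 min after EC20 capsaicin (allosteric enhancer portion). Calcium-bound dye fluorescence at 480/520 nm.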
KCNH2 WT inh – qHTS for Inhibitors of KCHN2 3.1: Wildtype qHTS. activity change, % at 1.84 µM. U2OS, BacMam KCNH2, thallium flux FluxOr; stronger effect = lower value. AID 720551, 2013. 340,000 tested, 0.37% active;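 active = maximum activity change below -70%; inconclusive = maximum activity change between -70% and -50%; inactive = maximum activity change above -50%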; note: % is set by controls: 0 for no effect and ±100 for the full control effect
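U2OS cells were transduced with wild-type KCNH2 virus (2.03 x 10^8 / mL) for 4 h at room temperature, then cultured overnight at 37 C. Thallium flux was read with FluxOr dye. Rate constants were normalized to DMSO controls.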
TRPV1 agonist – HTS Assay for Compounds that Act as Agonists of the Vanilloid Receptor 1; Transient receptor potential cation channel subfamily V member 1 (Homo sapiens), Q8NER1; TRPV1-expressing cells, Fluo-8 calcium influx, agonist mode; activation, % at 8.33 µM; 320,000 tested, 0.19% active; in the data active = activation above about 80%; inconclusive = between about 30% and that limit; note: 0% is about no effect
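Cells expressing TRPV1 were dye-loaded with Fluo-8 and read kinetically: 10 s baseline, 3 min after compound (agonist portion), then 2 min after EC20 capsaicin (allosteric enhancer portion). Calcium-bound dye fluorescence at 480/520 nm.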
KCNH2 3.1 block – qHTS for Inhibitors of KCHN2 3.1: Mutant qHTS; Potassium voltage-gated channel subfamily H member 2, brain isoform KCNH2 3.1 (human); U2OS KCNH2 3.1, thallium flux FluxOr; stronger effect = lower value; activity change, % (tested at about 1.8 µM); 340,000 tested, 0.95% active; AID 720553, 2013;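 active = maximum activity change below -70%; inconclusive = maximum activity change from -70% to -50%; inactive = maximum activity change above -50%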;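 note: thallium influx rate constant from kinetic fluorescence after stimulation buffer; % is set by controls: 0 for no effect and ±100 for the full control effect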
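Virally transduced U2OS (3.1 isoform, 4 h infection in dark at RT) → overnight 37 C → FluxOr + Red40 in HBSS/HEPES, 45 min → stimulation buffer, 2 min kinetic read → rate constant vs DMSO controls.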
* = called active by the depositor; ? = inconclusive; . = not tested or not shown.

SMILES | TRPV1 PAM | KCNH2 WT inh | TRPV1 agonist | KCNH2 3.1 block
CCc1cc2c(CN3CCN(Cc4ccccc4)CC3)cc(=O)oc2cc1O | 3.1 | 15.4 | 3.2 | -0.2
CC(C)CN(CC(C)C)C1=N/C(=C\c2ccco2)C(=O)N1c1ccccc1 | -1.6 | 6.8 | 21.0 | -2.2
COc1ccccc1NC(=O)CN1CCN(CC(=O)Nc2ccc3c(c2)OCO3)CC1 | -4.1 | -26.5 | -1.4 | -40.3
Nc1cc(=O)nc(SCC(=O)Nc2ccccc2)n1-c1ccccc1 | 0.0 | 2.5 | 1.4 | -19.5
C[C@@H]1CN([C@@H](C)CO)S(=O)(=O)c2ccc(C#Cc3cccc(F)c3)cc2O[C@@H]1CN(C)CC1CC1 | . | 18.1 | . | -8.5
O=C(CN1CCN(S(=O)(=O)c2ccc(Cl)cc2)CC1)Nc1ccc(F)cc1F | -16.5 | -6.0 | 8.2 | ?
CCN(CC)CCCN(C(=O)c1cccc(C)c1)c1nc(-c2ccc(OC)cc2)cs1 | -26.0 | -80.8* | 4.8 | -72.7*
O=C(O)C1C2CCC1C(O)C2 (stereo not drawn) | . | 12.3 | . | -0.6
COc1cccc(N2CCN(c3nc(C)cc(=O)[nH]3)CC2)c1 | -10.7 | -4.9 | 96.9* | 11.6
CCOc1ccc(NC(=O)OCCN2CCN(CCc3ccccc3)C(C)C2)cc1 (stereo not drawn) | . | -3.1 | . | -96.4*
COc1cc(/C=N/NC(=O)CN2CCCCC2)ccc1OCc1ccccc1 | -3.5 | -4.3 | -1.9 | 10.0
COc1cc2c(cc1OC)C(C1(O)CCCCC1)NCC2 (stereo not drawn) | 9.9 | -0.7 | -2.8 | 4.5
Cc1cc(NS(=O)(=O)c2ccc(NC(=O)c3ccc([N+](=O)[O-])cc3)cc2)nc(C)n1 | . | 4.4 | . | 2.7
CN(C)CCCNC(=O)/C(=C\C=C\c1ccccc1)NC(=O)c1ccc([N+](=O)[O-])cc1 | 2.0 | -72.2* | 1.3 | -99.0*
C[C@@H](C(=O)N1CCN(c2ccccc2)CC1)N1C(=O)C2CC=CCC2C1=O (stereo partly drawn) | . | 8.9 | . | -29.6
CN(NS(=O)(=O)c1ccccc1)C(=O)c1ccccc1 | . | -5.6 | . | 3.9
COc1ccc(N2CCN(c3ncnc4scc(-c5ccc(F)cc5)c34)CC2)cc1 | -28.6 | 0.9 | -2.7 | 9.4
COc1ccc2c(C)cc(=O)[nH]c2c1 | -4.4 | -4.8 | 1.9 | -95.0*
Cc1cccc(Cn2c(O)c(N=NC(=S)Nc3ccccc3F)c3ccccc32)c1 | 13.1 | . | -4.2 | -90.8*
CN(C)S(=O)(=O)c1ccc(NC(=O)CN2C(=O)NC(Cc3ccccc3)C2=O)cc1 (stereo not drawn) | -0.6 | -11.4 | -2.0 | -15.6
CC(=O)Nc1ccc(NC(=S)NC(=O)c2cc3ccccc3o2)cc1 | -3.9 | -4.9 | 1.9 | -1.6
CCN1CCN(CC(=O)Nc2ccc(C(C)=O)cc2)CC1 | 15.7 | 39.7 | -4.8 | 1.8
CCN1C(=O)/C(=C/C=C2/Sc3ccccc3N2CCO)SC1=S | 6.7 | -4.9 | 3.7 | -6.6
CN(C)CCCNc1ncnc2sc(-c3ccccc3)cc12 | -2.2 | 17.4 | -0.5 | -89.1*
CC1CC[C@@]2(OC1)O[C@H]1CC3[C@@H]4C[C@@H](O)[C@@]5(O)C[C@@H](O)[C@H](O)C[C@]5(C)[C@H]4CC[C@]3(C)[C@H]1[C@@H]2C (stereo partly drawn) | 1.0 | -91.8* | 2.0 | -0.4
SMILES | TRPV1 PAM | KCNH2 WT inh | TRPV1 agonist | KCNH2 3.1 block
CC(C)C(NC(=O)c1ccccc1NC(=O)C(C)(C)C)C(=O)N1CCOCC1 (stereo not drawn) | . | -16.3 | . | -11.6
C[C@H](NC(=O)c1ncn2c1C(=O)N(C)CC2)C(=O)OC(C)(C)C | . | 7.0 | . | 7.9
Cc1cc(=O)[nH]c(SCC(=O)NCC2CCCO2)n1 (stereo not drawn) | 5.2 | -234.6* | -1.2 | -20.2
C[C@H](CO)N1C[C@H](C)[C@@H](CN(C)Cc2ccccc2)Oc2c(NC(=O)c3ccncc3)cccc2C1=O | . | 10.4 | . | 6.1
CCN1C(=NCc2cc(OC)c(OC)c(OC)c2)N[C@@H](c2cccc(F)c2)C(C(=O)OC)=C1C | -9.5 | . | 7.5 | .
Cc1ccc(/C([O-])=C(/C(=S)NCc2ccccc2)[n+]2cccc(CO)c2)cc1[N+](=O)[O-] | 0.5 | -73.5* | 6.1 | 1.6
COc1ccc(CN2CCC(n3nccc3NC(=O)c3cccc(F)c3)CC2)cc1O | 4.7 | -109.5* | -3.4 | -109.9*
Cc1cccc2c1-c1sc(C(=O)N3CCCCC3)cc1CO2 | 2.3 | -5.8 | 88.0* | -1.3
Cc1ccc(C2CCN(C(=O)Nc3ccc(F)cc3)C2)cc1 (stereo not drawn) | 0.5 | 2.6 | 82.9* | 15.9
O=C(CN1CCN(S(=O)(=O)c2ccc(Br)cc2)CC1)Nc1ccc(F)cc1F | -36.6 | 7.7 | -0.4 | -92.0*
COc1ccc(-c2csc(N(CCCN(C)C)C(=O)c3ccc(OC)c(OC)c3)n2)cc1 | . | 29.4 | . | -17.7
O=C(c1ccccc1)N1CCc2[nH]nc(-c3ccccc3)c2C1 | 1.6 | -14.3 | -1.8 | -93.6*
Oc1ccc2ccccc2c1C=Nc1ccc(Cl)cn1 | ? | 4.5 | -1.1 | -114.1*
COc1ccc(CNC(=O)CN2CCN(c3cccc(C)c3C)CC2)cc1 | -5.1 | 2.7 | 80.0* | 1.7
CC1CCN(S(=O)(=O)c2ccc3c(c2)N(CC(=O)NCCN2C(C)CCCC2C)C(=O)CS3)CC1 (stereo not drawn) | 0.0 | -75.7* | -0.1 | -23.1
O=C(CN1C(=O)COc2ccc(S(=O)(=O)N3CCCC3)cc21)Nc1cccc(F)c1 | -11.0 | 12.3 | -0.1 | -115.6*
CC(Nc1nc(-c2ccc(F)cc2)cs1)c1nc2cc(C(F)(F)F)ccc2n1CCCO (stereo not drawn) | . | -15.9 | . | -11.6
N=c1n(Cc2ccc(Cl)cc2)c2ccccc2n1CC(O)COc1ccccc1 (stereo not drawn) | 6.6 | ? | 1.3 | -84.8*
Cc1noc(C)c1S(=O)(=O)N(C)C[C@H]1Oc2ccc(NC(=O)Cn3cnnn3)cc2C(=O)N([C@H](C)CO)C[C@@H]1C | . | -5.4 | . | -6.3
COc1ccccc1N1CCN(CCNC(=O)Nc2cccc(C)c2C)CC1 | 24.8 | -124.0* | 12.2 | -35.1
COCCNC(=O)C(c1ccccc1)N(C(=O)Cn1nnc2ccccc21)c1cccnc1 (stereo not drawn) | 1.1 | -197.4* | -6.7 | -25.8
CCN(CC)CCCN(C(=O)c1ccc(Br)cc1)c1nc(-c2ccc(OC)cc2)cs1 | 4.3 | -135.2* | -1.5 | -109.3*
O=C(CN1CCCCC1)N/N=C/c1ccccc1OCc1ccccc1 | -1.4 | 1.8 | 0.6 | -80.9*
Cc1csc(NC(C)c2nc3cc(Cl)c(Cl)cc3n2CCCO)n1 (stereo not drawn) | . | -8.8 | . | -80.1*
COc1ccc(N(Cc2cc3cccc(C)c3[nH]c2=O)S(C)(=O)=O)cc1 | 2.6 | -25.2 | 1.8 | -82.3*
